Data: the supplement of paper PMC11001985
Unmarked numbers belong to inactive results.

Compound: C#CCNC(=O)CCSSCCC(=O)NCCc1ccc(C=O)c(C=O)c1
Test: lysine labeling ratio R10:1 (500 µM / 50 µM probe), SILAC-ABPP in living cells; higher = lower intrinsic lysine reactivity toward the probe, active = 2 or less
Conditions: HeLa; probe concentrations 500 vs 50 µM
Method in brief: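 SILAC light and heavy living HeLa cells in PBS at room temperature were labelled with 50 µM or 500 µM of an alkyne-tagged, disulfide-linked lysine probe, with forward and reverse label swaps. Mixed lysates were clicked to biotin-azide, trypsin-digested, captured on neutravidin, DTT-released, alkylated and analysed by LC-MS/MS on a TIMS-TOF Pro. R is the filtered median high-probe/low-probe MS1 peptide ratio per lysine, then the median across forward and reverse replicates. Ratios are capped at 20.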

## UniProt O95980 (lysine site: K230)
  lysine labeling ratio R10:1: 1.91 (active)

## SLC39A10 (lysine site: K66) (UniProt Q9ULF5)
  lysine labeling ratio R10:1: 0.9 (active)

## SPTAN1 (lysine site: K2184) (UniProt Q13813)
  lysine labeling ratio R10:1: 5.14

## UniProt Q15149 (lysine site: K4270)
Sequence of UniProt Q15149 (Q15149 whole entry): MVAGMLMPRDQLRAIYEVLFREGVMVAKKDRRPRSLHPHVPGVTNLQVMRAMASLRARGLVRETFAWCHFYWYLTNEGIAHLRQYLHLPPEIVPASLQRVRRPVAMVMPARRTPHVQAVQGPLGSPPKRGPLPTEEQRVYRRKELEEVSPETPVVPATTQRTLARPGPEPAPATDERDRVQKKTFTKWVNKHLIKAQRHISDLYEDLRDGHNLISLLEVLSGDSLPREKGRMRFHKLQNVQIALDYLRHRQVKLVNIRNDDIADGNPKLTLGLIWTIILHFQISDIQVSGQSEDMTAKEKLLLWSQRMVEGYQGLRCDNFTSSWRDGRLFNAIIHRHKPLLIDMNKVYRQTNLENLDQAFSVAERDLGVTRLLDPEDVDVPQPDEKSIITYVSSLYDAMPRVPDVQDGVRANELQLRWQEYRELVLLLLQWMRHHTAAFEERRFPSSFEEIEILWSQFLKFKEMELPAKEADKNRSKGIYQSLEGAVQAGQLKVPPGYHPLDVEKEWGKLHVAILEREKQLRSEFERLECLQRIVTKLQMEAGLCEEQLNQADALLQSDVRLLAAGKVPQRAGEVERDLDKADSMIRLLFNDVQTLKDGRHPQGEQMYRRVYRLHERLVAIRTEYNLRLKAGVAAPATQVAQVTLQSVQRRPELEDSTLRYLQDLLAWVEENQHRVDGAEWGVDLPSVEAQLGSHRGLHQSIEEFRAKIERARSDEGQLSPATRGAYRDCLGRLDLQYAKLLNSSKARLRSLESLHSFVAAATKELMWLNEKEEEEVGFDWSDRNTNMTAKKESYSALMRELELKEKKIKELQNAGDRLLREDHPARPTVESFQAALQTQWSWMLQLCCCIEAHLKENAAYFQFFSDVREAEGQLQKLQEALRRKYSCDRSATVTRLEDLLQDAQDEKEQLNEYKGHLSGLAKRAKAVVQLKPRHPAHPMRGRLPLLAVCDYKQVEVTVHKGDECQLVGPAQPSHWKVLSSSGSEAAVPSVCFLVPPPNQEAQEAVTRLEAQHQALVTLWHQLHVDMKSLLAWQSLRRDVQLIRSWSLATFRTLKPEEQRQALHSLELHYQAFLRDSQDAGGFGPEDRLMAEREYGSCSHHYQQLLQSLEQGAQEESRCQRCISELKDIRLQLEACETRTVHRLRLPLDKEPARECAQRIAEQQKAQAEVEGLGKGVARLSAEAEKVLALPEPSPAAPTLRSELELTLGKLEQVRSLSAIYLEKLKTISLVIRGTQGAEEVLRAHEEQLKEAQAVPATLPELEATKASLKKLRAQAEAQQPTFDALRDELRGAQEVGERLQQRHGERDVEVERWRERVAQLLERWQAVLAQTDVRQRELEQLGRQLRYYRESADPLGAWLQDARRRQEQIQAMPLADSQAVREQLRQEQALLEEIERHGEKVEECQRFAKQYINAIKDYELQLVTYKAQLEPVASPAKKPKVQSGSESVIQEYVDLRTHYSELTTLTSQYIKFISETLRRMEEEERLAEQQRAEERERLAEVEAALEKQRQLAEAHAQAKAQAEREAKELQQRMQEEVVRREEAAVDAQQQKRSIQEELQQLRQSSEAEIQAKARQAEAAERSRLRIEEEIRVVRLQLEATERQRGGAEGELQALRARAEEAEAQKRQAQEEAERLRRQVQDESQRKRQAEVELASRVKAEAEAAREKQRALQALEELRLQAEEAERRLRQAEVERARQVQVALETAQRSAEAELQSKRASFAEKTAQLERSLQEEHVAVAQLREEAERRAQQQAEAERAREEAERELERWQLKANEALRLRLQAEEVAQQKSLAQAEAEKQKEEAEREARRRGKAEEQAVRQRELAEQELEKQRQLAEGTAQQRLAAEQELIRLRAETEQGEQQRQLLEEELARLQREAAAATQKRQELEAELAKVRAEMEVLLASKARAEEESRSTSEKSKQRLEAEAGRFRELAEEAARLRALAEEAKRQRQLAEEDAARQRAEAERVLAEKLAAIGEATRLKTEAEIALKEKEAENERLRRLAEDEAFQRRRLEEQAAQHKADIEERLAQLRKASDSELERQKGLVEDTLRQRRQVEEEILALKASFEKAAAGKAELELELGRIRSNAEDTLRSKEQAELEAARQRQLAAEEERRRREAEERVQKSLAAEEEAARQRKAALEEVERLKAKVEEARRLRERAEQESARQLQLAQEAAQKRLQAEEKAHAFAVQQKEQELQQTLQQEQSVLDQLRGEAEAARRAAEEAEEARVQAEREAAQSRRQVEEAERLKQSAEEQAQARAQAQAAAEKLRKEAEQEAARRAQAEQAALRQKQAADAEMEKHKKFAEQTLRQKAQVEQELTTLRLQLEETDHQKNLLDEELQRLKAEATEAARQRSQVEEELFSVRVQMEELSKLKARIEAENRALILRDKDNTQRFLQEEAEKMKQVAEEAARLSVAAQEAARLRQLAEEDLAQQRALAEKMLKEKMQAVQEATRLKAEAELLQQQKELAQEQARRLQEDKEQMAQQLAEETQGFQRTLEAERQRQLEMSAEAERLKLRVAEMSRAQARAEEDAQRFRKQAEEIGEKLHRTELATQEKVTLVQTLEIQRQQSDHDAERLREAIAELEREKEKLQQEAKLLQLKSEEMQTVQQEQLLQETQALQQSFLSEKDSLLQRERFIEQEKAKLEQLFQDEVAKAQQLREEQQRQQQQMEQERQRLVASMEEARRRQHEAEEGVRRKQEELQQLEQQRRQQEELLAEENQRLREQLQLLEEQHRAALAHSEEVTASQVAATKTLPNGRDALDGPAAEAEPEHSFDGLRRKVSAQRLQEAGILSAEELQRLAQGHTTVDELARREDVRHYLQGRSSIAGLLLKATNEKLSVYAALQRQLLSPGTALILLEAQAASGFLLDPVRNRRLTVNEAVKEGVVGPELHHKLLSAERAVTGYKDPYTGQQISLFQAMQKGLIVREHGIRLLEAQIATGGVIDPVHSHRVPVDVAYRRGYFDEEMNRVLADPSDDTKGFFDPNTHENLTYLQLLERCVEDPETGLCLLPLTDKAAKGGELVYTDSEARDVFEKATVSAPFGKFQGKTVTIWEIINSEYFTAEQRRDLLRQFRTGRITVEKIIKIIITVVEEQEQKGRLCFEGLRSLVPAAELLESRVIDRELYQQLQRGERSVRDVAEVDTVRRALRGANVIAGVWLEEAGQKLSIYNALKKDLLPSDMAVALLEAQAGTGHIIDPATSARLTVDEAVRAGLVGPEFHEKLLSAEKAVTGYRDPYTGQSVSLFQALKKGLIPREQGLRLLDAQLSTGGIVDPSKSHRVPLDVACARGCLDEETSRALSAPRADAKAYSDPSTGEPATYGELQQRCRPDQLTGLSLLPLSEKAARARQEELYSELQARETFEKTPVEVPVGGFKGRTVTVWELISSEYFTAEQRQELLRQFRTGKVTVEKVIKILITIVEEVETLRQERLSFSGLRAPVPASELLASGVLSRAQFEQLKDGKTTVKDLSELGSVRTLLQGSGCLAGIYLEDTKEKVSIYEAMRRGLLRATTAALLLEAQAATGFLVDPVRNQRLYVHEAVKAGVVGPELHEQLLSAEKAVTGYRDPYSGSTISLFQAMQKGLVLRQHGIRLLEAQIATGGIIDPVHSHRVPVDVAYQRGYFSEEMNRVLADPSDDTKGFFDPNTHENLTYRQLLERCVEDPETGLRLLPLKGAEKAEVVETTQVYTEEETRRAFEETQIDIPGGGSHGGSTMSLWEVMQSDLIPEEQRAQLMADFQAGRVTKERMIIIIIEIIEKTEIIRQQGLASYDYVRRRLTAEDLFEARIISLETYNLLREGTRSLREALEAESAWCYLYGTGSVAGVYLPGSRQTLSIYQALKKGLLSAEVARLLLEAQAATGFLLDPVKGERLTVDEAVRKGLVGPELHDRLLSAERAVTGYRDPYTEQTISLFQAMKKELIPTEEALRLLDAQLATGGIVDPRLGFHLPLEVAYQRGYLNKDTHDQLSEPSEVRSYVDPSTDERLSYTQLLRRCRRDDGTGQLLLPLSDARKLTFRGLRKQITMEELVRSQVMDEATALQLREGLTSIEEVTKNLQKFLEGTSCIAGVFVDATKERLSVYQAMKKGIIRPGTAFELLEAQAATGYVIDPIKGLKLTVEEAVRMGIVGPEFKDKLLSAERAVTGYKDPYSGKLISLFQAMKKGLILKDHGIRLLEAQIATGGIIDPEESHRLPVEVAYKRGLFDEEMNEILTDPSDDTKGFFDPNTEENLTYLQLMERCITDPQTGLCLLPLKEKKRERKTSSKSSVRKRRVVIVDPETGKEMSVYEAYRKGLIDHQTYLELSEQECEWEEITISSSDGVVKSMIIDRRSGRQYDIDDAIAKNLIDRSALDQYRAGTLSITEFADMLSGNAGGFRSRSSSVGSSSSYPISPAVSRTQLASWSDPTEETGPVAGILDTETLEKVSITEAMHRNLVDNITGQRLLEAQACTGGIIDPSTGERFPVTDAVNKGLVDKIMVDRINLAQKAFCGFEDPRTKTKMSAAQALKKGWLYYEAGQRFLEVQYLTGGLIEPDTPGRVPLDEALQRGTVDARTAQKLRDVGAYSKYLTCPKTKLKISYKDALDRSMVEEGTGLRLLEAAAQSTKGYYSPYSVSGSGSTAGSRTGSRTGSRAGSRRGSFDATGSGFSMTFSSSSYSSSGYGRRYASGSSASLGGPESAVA
  lysine labeling ratio R10:1: 0.968 (active)

## STOM (lysine site: K198) (UniProt P27105)
Sequence of UniProt P27105 (P27105 whole entry): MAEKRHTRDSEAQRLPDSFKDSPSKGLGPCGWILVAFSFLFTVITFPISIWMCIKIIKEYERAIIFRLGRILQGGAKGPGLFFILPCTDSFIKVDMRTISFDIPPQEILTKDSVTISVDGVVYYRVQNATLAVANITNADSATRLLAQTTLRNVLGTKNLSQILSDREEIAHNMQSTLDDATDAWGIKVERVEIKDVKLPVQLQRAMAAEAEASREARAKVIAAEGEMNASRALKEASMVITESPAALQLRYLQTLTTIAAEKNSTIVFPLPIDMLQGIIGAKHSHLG
  lysine labeling ratio R10:1: 5.83

## ITGA6 (lysine site: K594) (UniProt P23229)
  lysine labeling ratio R10:1: 6.44

## ILF3 (lysine site: K214) (UniProt Q12906)
  lysine labeling ratio R10:1: 1.16 (active)

## FAT4 (lysine site: K2004) (UniProt Q6V0I7)
  lysine labeling ratio R10:1: 1.27 (active)

## PLXNB2 (lysine site: K322) (UniProt O15031)
  lysine labeling ratio R10:1: 0.663 (active)

## PRDX2 (lysine site: K119) (UniProt P32119)
  lysine labeling ratio R10:1: 2 (active)

## RPS19 (lysine site: K115) (UniProt P39019)
  lysine labeling ratio R10:1: 1.86 (active)

## MYH9 (lysine site: K1024) (UniProt P35579)
  lysine labeling ratio R10:1: 1.84 (active)

## NECTIN3 (lysine site: K249) (UniProt Q9NQS3)
  lysine labeling ratio R10:1: 5.88

## IGF2R (lysine site: K393) (UniProt P11717)
  lysine labeling ratio R10:1: 3.23

## RPSA (lysine site: K89) (UniProt P08865)
  lysine labeling ratio R10:1: 4.12

## UniProt Q14574 (lysine site: K281)
  lysine labeling ratio R10:1: 1.99 (active)

## UniProt P78333 (lysine site: K385)
  lysine labeling ratio R10:1: 2.8

## ALDOA (lysine site: K14) (UniProt P04075)
  lysine labeling ratio R10:1: 5.1

## SLC4A2 (lysine site: K975) (UniProt P04920)
  lysine labeling ratio R10:1: 2.29

## CLTC (lysine site: K637) (UniProt Q00610)
  lysine labeling ratio R10:1: 2.63

## ACTN4 (lysine site: K66) (UniProt O43707)
  lysine labeling ratio R10:1: 4.43

## GPC1 (lysine site: K461) (UniProt P35052)
  lysine labeling ratio R10:1: 1.89 (active)

## SPTAN1 (lysine site: K241) (UniProt Q13813)
  lysine labeling ratio R10:1: 7.04

## FLNA (lysine site: K1375) (UniProt P21333)
  lysine labeling ratio R10:1: 2.93

## TFRC (lysine site: K439) (UniProt P02786)
  lysine labeling ratio R10:1: 2.93

## DARS (lysine site: K40) (UniProt P14868)
  lysine labeling ratio R10:1: 2.54

## HNRNPU (lysine site: K592) (UniProt Q00839)
  lysine labeling ratio R10:1: 2.21

## ACTN4 (lysine site: K643) (UniProt O43707)
  lysine labeling ratio R10:1: 7.08

## SPTAN1 (lysine site: K274) (UniProt Q13813)
  lysine labeling ratio R10:1: 2.28

## ATP2A2 (lysine site: K757) (UniProt P16615)
  lysine labeling ratio R10:1: 1.36 (active)

## S100A4 (lysine site: K48) (UniProt P26447)
  lysine labeling ratio R10:1: 5.05

## TCP1 (lysine site: K272) (UniProt P17987)
  lysine labeling ratio R10:1: 2.44

## TLN1 (lysine site: K1332) (UniProt Q9Y490)
  lysine labeling ratio R10:1: 5.83

## LAMB1 (lysine site: K1757) (UniProt P07942)
  lysine labeling ratio R10:1: 5.94

## NUCB2 (lysine site: K171) (UniProt P80303)
  lysine labeling ratio R10:1: 2.34

## TMED9 (lysine site: K160) (UniProt Q9BVK6)
  lysine labeling ratio R10:1: 5.13

## PDIA6 (lysine site: K245) (UniProt Q15084)
  lysine labeling ratio R10:1: 1.95 (active)

## UniProt Q9UHN6 (lysine site: K1278)
  lysine labeling ratio R10:1: 1.31 (active)

## DSG2 (lysine site: K251) (UniProt Q14126)
  lysine labeling ratio R10:1: 8.19

## BASP1 (lysine site: K143) (UniProt P80723)
  lysine labeling ratio R10:1: 3.54

## UniProt Q15149 (lysine site: K2182)
  lysine labeling ratio R10:1: 1.67 (active)

## UniProt P05787 (lysine site: K464)
  lysine labeling ratio R10:1: 5.11

## EZR (lysine site: K344) (UniProt P15311)
  lysine labeling ratio R10:1: 7.1

## NPR3 (lysine site: K456) (UniProt P17342)
  lysine labeling ratio R10:1: 0.78 (active)

## PGRMC1 (lysine site: K105) (UniProt O00264)
  lysine labeling ratio R10:1: 2.63

## AHNAK (lysine site: K563) (UniProt Q09666)
  lysine labeling ratio R10:1: 2.5

## P4HB (lysine site: K103) (UniProt P07237)
  lysine labeling ratio R10:1: 4.27

## KIRREL (lysine site: K67) (UniProt Q96J84)
  lysine labeling ratio R10:1: 0.92 (active)

## ITGA1 (lysine site: K1046) (UniProt P56199)
  lysine labeling ratio R10:1: 0.547 (active)

## EEF2 (lysine site: K498) (UniProt P13639)
  lysine labeling ratio R10:1: 3.9

## AGRN (lysine site: K77) (UniProt O00468)
  lysine labeling ratio R10:1: 1.69 (active)

## RAB13 (lysine site: K172) (UniProt P51153)
Sequence of UniProt P51153 (P51153 whole entry): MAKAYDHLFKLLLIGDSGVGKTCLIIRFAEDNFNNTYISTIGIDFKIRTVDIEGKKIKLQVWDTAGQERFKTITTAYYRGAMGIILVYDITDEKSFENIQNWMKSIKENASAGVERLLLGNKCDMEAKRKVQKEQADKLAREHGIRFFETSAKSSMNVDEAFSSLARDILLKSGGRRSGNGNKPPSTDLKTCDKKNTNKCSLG
  lysine labeling ratio R10:1: 4.07

## UniProt P60660 (lysine site: K98)
  lysine labeling ratio R10:1: 3.79

## EPHB4 (lysine site: K474) (UniProt P54760)
  lysine labeling ratio R10:1: 0.746 (active)

## GALNT7 (lysine site: K648) (UniProt Q86SF2)
  lysine labeling ratio R10:1: 1.92 (active)

## TPM4 (lysine site: K13) (UniProt P67936)
  lysine labeling ratio R10:1: 3.28

## ATAD3B (lysine site: K281) (UniProt Q5T9A4)
  lysine labeling ratio R10:1: 12.6

## SCARB1 (lysine site: K288) (UniProt Q8WTV0)
  lysine labeling ratio R10:1: 0.704 (active)

## GPC1 (lysine site: K363) (UniProt P35052)
  lysine labeling ratio R10:1: 7.78

## GPI (lysine site: K440) (UniProt P06744)
  lysine labeling ratio R10:1: 1.78 (active)

## HNRNPC (lysine site: K98) (UniProt P07910)
  lysine labeling ratio R10:1: 3.25

## GAPDH (lysine site: K334) (UniProt P04406)
  lysine labeling ratio R10:1: 5.36

## MSLN (lysine site: K307) (UniProt Q13421)
  lysine labeling ratio R10:1: 1.74 (active)

## L1CAM (lysine site: K180) (UniProt P32004)
  lysine labeling ratio R10:1: 1.59 (active)

## HNRNPA1 (lysine site: K166) (UniProt P09651)
  lysine labeling ratio R10:1: 7.94

## THBS1 (lysine site: K968) (UniProt P07996)
  lysine labeling ratio R10:1: 1.48 (active)

## ITGA3 (lysine site: K638) (UniProt P26006)
  lysine labeling ratio R10:1: 5.04

## KRAS (lysine site: K128) (UniProt P01116)
  lysine labeling ratio R10:1: 1.02 (active)

## NSUN2 (lysine site: K28) (UniProt Q08J23)
  lysine labeling ratio R10:1: 2.49

## CLTC (lysine site: K1264) (UniProt Q00610)
  lysine labeling ratio R10:1: 1.58 (active)

## RDX (lysine site: K371) (UniProt P35241)
  lysine labeling ratio R10:1: 1.33 (active)

## G6PD (lysine site: K497) (UniProt P11413)
  lysine labeling ratio R10:1: 3.47

## TKT (lysine site: K283) (UniProt P29401)
  lysine labeling ratio R10:1: 7.35

## DYNC1H1 (lysine site: K2239) (UniProt Q14204)
  lysine labeling ratio R10:1: 6.84

## SEMA3C (lysine site: K616) (UniProt Q99985)
  lysine labeling ratio R10:1: 5.77

## FLNB (lysine site: K1780) (UniProt O75369)
  lysine labeling ratio R10:1: 2.69

## ITGB5 (lysine site: K72) (UniProt P18084)
  lysine labeling ratio R10:1: 2.3

## TFRC (lysine site: K95) (UniProt P02786)
  lysine labeling ratio R10:1: 4.27

## FLNA (lysine site: K704) (UniProt P21333)
  lysine labeling ratio R10:1: 1.61 (active)

## CDH2 (lysine site: K448) (UniProt P19022)
  lysine labeling ratio R10:1: 3.81

## UniProt P62269 (lysine site: K54)
  lysine labeling ratio R10:1: 1.41 (active)

## UniProt Q99466 (lysine site: K1372)
  lysine labeling ratio R10:1: 9.22

## UniProt P16144 (lysine site: K392)
  lysine labeling ratio R10:1: 0.94 (active)

## UniProt P0C0S5 (lysine site: K14)
  lysine labeling ratio R10:1: 1.12 (active)

## UniProt P52803 (lysine site: K180)
  lysine labeling ratio R10:1: 6.21

## TGFBR3 (lysine site: K667) (UniProt Q03167)
  lysine labeling ratio R10:1: 0.83 (active)

## ITGA6 (lysine site: K953) (UniProt P23229)
  lysine labeling ratio R10:1: 3.1

## PFKP (lysine site: K109) (UniProt Q01813)
  lysine labeling ratio R10:1: 1.5 (active)

## UniProt P48047 (lysine site: K60)
  lysine labeling ratio R10:1: 2.17

## RAB13 (lysine site: K58) (UniProt P51153)
  lysine labeling ratio R10:1: 13.2

## CKAP4 (lysine site: K388) (UniProt Q07065)
  lysine labeling ratio R10:1: 2.6

## GANAB (lysine site: K491) (UniProt Q14697)
  lysine labeling ratio R10:1: 1.12 (active)

## SPTAN1 (lysine site: K2078) (UniProt Q13813)
  lysine labeling ratio R10:1: 4.25

## L1CAM (lysine site: K381) (UniProt P32004)
  lysine labeling ratio R10:1: 14

## INSR (lysine site: K476) (UniProt P06213)
  lysine labeling ratio R10:1: 1.75 (active)

## UniProt P62244 (lysine site: K60)
  lysine labeling ratio R10:1: 2.48

## RPS3A (lysine site: K56) (UniProt P61247)
  lysine labeling ratio R10:1: 1.81 (active)

## RPL34 (lysine site: K85) (UniProt P49207)
  lysine labeling ratio R10:1: 1.67 (active)

## SHMT2 (lysine site: K409) (UniProt P34897)
  lysine labeling ratio R10:1: 2.98

## CNP (lysine site: K101) (UniProt P09543)
  lysine labeling ratio R10:1: 2.62

## UniProt Q15149 (lysine site: K3887)
  lysine labeling ratio R10:1: 3.96
